This is one part of a sample in which hits are shown more often than they occur.
ALOX12 inh: inhibitors of human 12S-lipoxygenase ALOX12. P18054. purified 12hLO, xylenol orange hydroperoxide absorbance. Potency, µM (doses to about 108 µM), without a hit: at the top dose activity change, negative = inhibition, actives largely listed as inhibitors. 580,000 compounds, 1.1% hits; further: potency means the concentration at half of the fitted maximal effect
Target sequence (P18054 whole entry, looked up): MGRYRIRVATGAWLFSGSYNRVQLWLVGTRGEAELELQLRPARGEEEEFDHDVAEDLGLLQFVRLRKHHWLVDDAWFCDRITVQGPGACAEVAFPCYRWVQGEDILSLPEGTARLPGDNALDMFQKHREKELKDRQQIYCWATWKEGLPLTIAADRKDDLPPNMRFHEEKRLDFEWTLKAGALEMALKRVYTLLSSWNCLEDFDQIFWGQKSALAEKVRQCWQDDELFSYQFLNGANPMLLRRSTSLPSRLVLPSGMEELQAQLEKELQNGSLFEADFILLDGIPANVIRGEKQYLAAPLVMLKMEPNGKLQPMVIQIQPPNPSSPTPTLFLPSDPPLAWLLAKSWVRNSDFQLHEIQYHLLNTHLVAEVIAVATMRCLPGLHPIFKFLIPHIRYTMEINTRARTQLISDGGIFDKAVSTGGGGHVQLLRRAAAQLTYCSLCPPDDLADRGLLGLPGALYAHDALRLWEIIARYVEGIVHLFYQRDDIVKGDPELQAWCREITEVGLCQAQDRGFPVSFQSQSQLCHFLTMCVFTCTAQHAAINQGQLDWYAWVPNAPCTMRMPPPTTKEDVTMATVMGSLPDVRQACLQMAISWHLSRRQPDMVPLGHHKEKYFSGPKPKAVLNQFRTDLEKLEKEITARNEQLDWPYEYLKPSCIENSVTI
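Purified human 12hLO at 150 nM in 25 mM Hepes, 0.01% Triton X-100, pH 7.0, preincubated 15 min at room temperature with compound. Reaction started with 40 uM arachidonic acid, 30 min at room temperature. Hydroperoxide measured by Fe-xylenol orange, 573/405 nm absorbance ratio.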
TDP1 cell CPT: DT40-hTDP1 cell growth loss with CPT; chicken DT40 Tdp1-/-;hTDP1 cells + 20 nM CPT, ATP luminescence, 48 h; Potency, µM (series often up to 46.2 µM), for inactives: at the top dose activity change, negative = growth inhibition, actives largely listed as inhibitors; 420,000 compounds, 12% hits; further: potency means the concentration at half of the fitted maximal effect; nearly all actives have a fitted effect of over 55% in size
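Cell growth measured by CellTiter-Glo luminescence after a minimum 48 h, 37 C compound exposure with 20 nM CPT in Tdp1-knockout DT40 cells stably expressing hTDP1, seeded 400/well; qHTS titration format.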
HT1080NT lethal: kills 2HG-producing HT-1080-NT fibrosarcoma cells. HT-1080-NT fibrosarcoma viability, CellTiter-Glo ATP luminescence, 48 h. Potency, µM (doses to about 46.1 µM), inactives show at the top dose activity, negative = less viability, usual class: cytotoxic. 360,000 compounds, 1.6% hits. AID 686970;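 further: NT is the 2HG producing partner of a matched IDH1 knockdown line; potency means the concentration at half of the fitted maximal effect; 0% = DMSO-treated cells and -100% = media-only wells without cells; nearly all actives have a fitted effect of over 55% in size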
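HT-1080-NT fibrosarcoma cells (2HG-overproducing), 750 cells/well in RPMI with 5% FBS, dosed after 2 h and incubated 48 h at 37C. CellTiter-Glo luminescence normalized to DMSO and no-cell wells; concentration-response curves fitted and classed.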
IL-1B inflam inh: inflammasome signaling inhibition, IL-1 beta readout; THP-1 LPS/ATP IL-1B secretion, AlphaLISA, 16 h; active compounds read low; activity change, % at 57.5 µM; 360,000 compounds, 4.7% hits; AID 743279; in the data active means activity change below about -50%; inconclusive means mostly about -30% to -49%
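THP-1 cells pretreated 1 hr with compounds (up to 57.5 uM final), then stimulated with LPS (250 ng/mL final) plus ATP (1.25 mM final); secreted IL-1B measured by AlphaLISA after 16 hr, decreased signal indicating inhibition.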
HT1080 IDH1KD tx: kills HT-1080 cells with IDH1 knockdown | 360,000 compounds, 2% hits | Potency, µM (highest dose often 46.1 µM), inactives show at the top dose activity, negative = toxicity, usual class: cytotoxic | AID 686971 | HT-1080 IDH1 knockdown viability, ATP luminescence, 48 h;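 further: potency means the concentration at half of the fitted maximal effect; 0% = DMSO wells and -100% = cell-free medium wells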
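CellTiter-Glo luminescence after 48 h compound exposure at 37 degrees C of IDH1-knockdown HT-1080 cells in 5% FBS RPMI. %Activity scaled between DMSO wells and cell-free media wells, with curves fitted and assigned curve classes.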
DT40 TDP1 no CPT: qHTS for Inhibitors of human tyrosyl-DNA phosphodiesterase 1 (TDP1): qHTS in cells in absence of CPT; DT40 Tdp1-/- hTDP1 cells, no CPT, ATP luminescence, 48 h; Potency, µM (top dose mostly 46.2 µM), for inactives: at the top dose activity change, negative = growth inhibition, usual class: inhibitors; 420,000 compounds, 15% hits; further: potency means the concentration at half of the fitted maximal effect; nearly all actives have a fitted effect of over 55% in size
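Cells were dispensed at 400 per well, compounds added by pin tool, plates incubated ≥48 hr at 37 °C, then CellTiter-Glo added for 30 min at room temperature before luminescence reading. Line: DT40 Tdp1-/- complemented with hTDP1; camptothecin omitted.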
* hit, by the source's call; ? = inconclusive; / = no result given; ! = not active in a repeat; [ ] = dose if it differs, or a comment. Unless noted, the call rests on the fitted dose curve; in most records, active means well fitted curve in the direction sought with a large enough effect; inconclusive means small, poorly fitted or top-dose-only effect, or another doubt; inactive means no such curve, though single readings can be large; an effect the other way counts as inactive or inconclusive. Unless noted, on the % scale 0 is the no-effect control and ±100 the full control effect.

SMILES	ALOX12 inh	TDP1 cell CPT	HT1080NT lethal	IL-1B inflam inh	HT1080 IDH1KD tx	DT40 TDP1 no CPT
CCc1ccc(-c2cc(C(F)(F)F)n3nc(C(=O)Nc4cnn(Cc5ccc(C)cc5)c4)cc3n2)s1	/	5µM*	?	-27	3.2µM*	5µM*
CC1CCN(c2ncncc2-c2nc(-c3ccccc3)no2)CC1	18%	/	/	/	/	/
COc1ccc(OC)c(CCNC(=O)c2ccc(Cl)c(N3C(=O)CCS3(=O)=O)c2)c1	-5%	/	/	/	/	/
COc1ccc(/C=C/C(=O)N2CCCc3ccccc32)cc1	2%	26µM*	16%	-5	15%	23µM*
O=C(COc1ccc2c(=O)c(-c3ccccc3Cl)coc2c1)Nc1ccccc1Cl	0%	/	/	/	/	/
C[C@H](c1ccccc1)N1C[C@@H](COCc2ccccc2)Oc2cccc(N3CCCCC3)c2S1(=O)=O	-27%	/	/	/	/	/
O=C(c1cccs1)N1CCCC(c2nc3c(nnn3Cc3c(Cl)cccc3Cl)c(=O)[nH]2)C1 (stereo not drawn)	-18%	?	-8%	-25	-7%	?
Cc1noc(C)c1CSc1nc2sc(C)c(C)c2c(=O)n1-c1ccccc1	0%	?	-8%	1	-15%	?
O=C(O)CC/C(=N\Nc1ccc(S(=O)(=O)N2CCCC2)cc1[N+](=O)[O-])c1cccs1	-5%	-26%	?	9	33µM*	-30%
CCn1ncc(CN2CC[C@@H]3C(=O)NCCCCCCN(Cc4ccncc4)[C@@H]3C2)c1C	70%	/	/	/	/	/
CCCCc1c(O)nc2ccccn2c1=O	4%	-8%	5%	23	0%	1%
Cn1cc(CC(=O)NCc2cn3ccccc3n2)c2ccccc21	21%	/	/	/	/	/
CC(C)Cn1[nH]c2c3c(ccc2c1=O)C(=O)c1ccccc1C3=O	/	23µM*	?	-7	-17%	16µM*
Cc1ccc(C)c(N2CCN(S(=O)(=O)c3c(C)noc3/C=C/N(C)C)CC2)c1	2%	?	-7%	-16	5%	18µM*
CC(C)c1ccc(-n2nnnc2C2(Nc3ccccc3)CCCCC2)cc1	-54%	/	/	/	/	/
CCn1ccc2c(OCC(=O)Nc3ccc(C(C)=O)cc3)cccc2c1=O	-21%	?	/	/	/	9.2µM*
COc1ccc(/C=C2/C=Cc3ccccc32)cc1	/	1%	/	/	/	?
CCCCCCCCN1C(=O)[C@H](CC(=O)NCCCCc2ccccc2)C[C@@]2(C(=O)OC)CC(C)(C)CC=C12	-5%	16µM*	-13%	16	?	21µM*
Cc1cc(C(=O)NNc2ccc(C)c(C)c2)no1	144%	3%	?	29	23µM*	-12%
CCCCOC(=O)COc1ccc2c(=O)c(Oc3ccccc3Br)coc2c1	3%	/	/	/	/	/
c1cc2c(cc1C1=Nn3c(nnc3C3CCCCC3)SC1)OCO2	0%	18µM*	0%	0	-14%	13µM*
O=Cc1ccc(O)c2ncccc12	/	0.65µM*	2.3µM*	-98*	3.7µM*	0.58µM*
CC1=C(C(=O)Nc2ccc(C)cc2C)C(c2cccs2)n2nc(SCc3ccccc3Cl)nc2N1 (stereo not drawn)	?	10µM*	/	/	/	6.5µM*
COc1ccc([C@H]2CC(=O)C=C(c3ccc4ccn(C)c4c3)C2)cc1	1%	?	?	?	?	18µM*
CC(=O)Nc1ccc(S(=O)(=O)Nc2ccc3c(c2)N(S(C)(=O)=O)CC3)cc1	-5%	/	/	/	/	/
SMILES	ALOX12 inh	TDP1 cell CPT	HT1080NT lethal	IL-1B inflam inh	HT1080 IDH1KD tx	DT40 TDP1 no CPT
CCN1c2cc(C(=O)Nc3cccc(OC(F)(F)F)c3)ccc2C(=O)N2CCCCC21 (stereo not drawn)	31%	/	/	/	/	/
CC1(C)Cc2sc3c(=O)n(CC(=O)c4ccc(Br)cc4)cnc3c2CO1	0%	/	/	/	/	/
Cc1nnc(SCC(=O)c2c[nH]c3ccccc23)s1	-18%	/	/	/	/	/
Cc1cn2nc(C(=O)N3CCC(NC(=O)c4ccc(C)s4)CC3)cc2c(=O)[nH]1	5%	/	/	/	/	/
Cc1cc(C)cc(NC(=O)CCc2c(C)nn(-c3ccc(N4CCCC4)nn3)c2C)c1	1%	21µM*	/	/	/	26µM*
CCCCN(C(=O)c1ccc(N2CCCC2=O)cc1)c1c(N)n(CCC)c(=O)[nH]c1=O	17%	-15%	2%	-11	0%	6.5µM*
Cc1cc([N+](=O)[O-])nn1CC(=O)NCCCN1CCOCC1	-6%	-1%	2%	-3	1%	14%
CCC(C(=O)NC1CCCC1)n1c(C2CC2)nc2ccccc21 (stereo not drawn)	-15%	-24%	11%	20	1%	-30%
O=C(Nc1cccc(S(=O)(=O)Nc2ccccc2F)c1)c1cncn1-c1ccccc1	-3%	/	/	/	/	/
C/C(=N\NC(=O)COc1ccc(C(C)(C)C)cc1)c1ccc2c(c1)OCCO2	9%	16µM*	5%	12	19%	26µM*
CC(Oc1ccc(F)cc1)C(=O)Nc1nc(-c2ccc(F)cc2)ns1 (stereo not drawn)	?	?	/	/	/	13µM*
Clc1ccc(-c2cnc3n2C[C@H](CNCc2ccc4c(c2)OCO4)OC3)cc1	40µM*	/	/	/	/	/
Cc1cccc(-c2nc(SCC(=O)Nc3ccc4c(c3)OCO4)c(-c3ccccc3)[nH]2)c1	-4%	21µM*	/	/	/	?
Cc1sc2ncnc(N3CCC(C(=O)Nc4nc(-c5cccs5)cs4)CC3)c2c1C	-5%	10µM*	0%	29	2%	8.2µM*
Cc1cc(N)cc(C)c1-c1c(Br)cc(N)cc1Br	?	13µM*	?	14	?	18µM*
CCOc1ccccc1CNC(=O)CCc1c(C)nn(-c2ccc(N3CCCCC3)nn2)c1C	-10%	?	/	/	/	21µM*
C=CCN(CC=C)Cc1c(C)[nH]c2c(C)cc(C)cc2c1=O	9%	/	/	/	/	/
O=[N+]([O-])c1cc(S(=O)(=O)Nc2ccccc2)ccc1N/N=C/c1cn(-c2ccccc2)nc1-c1cccs1	2%	/	/	/	/	/
Cc1ccc(S(=O)(=O)N2CCN(C3CCN(Cc4cccnc4)C3=O)CC2)cc1 (stereo not drawn)	19%	/	/	/	/	/
CCOC(=O)c1ccc(NC(=O)c2cccc(S(=O)(=O)N3CCOCC3)c2)cc1	2%	?	-29%	-25	-29%	12µM*
CCOc1ccc(NCc2cccn2-c2nnc(N3CCC(C(=O)NCc4ccccc4Cl)CC3)s2)cc1	-5%	-91%	/	/	/	12µM*
O=C(CCN1C(=O)C2C3C=CC(C4CC34)C2C1=O)Oc1ccc(Br)cc1 (stereo not drawn)	-18%	33%	2%	21	-2%	-14%
C#CC[N+]1(CC#Cc2ccc(C)cc2)CCCCC1	-13%	2.3µM*	?	15	-19%	3.3µM*
COC(=O)Cn1cnc2sc(C)c(S(=O)(=O)N3CCN(c4ccccc4OC)CC3)c2c1=O	1%	-12%	10%	-5	10%	3%
